These results are taken from US20030175730, “Multivalent RNA aptamers and their expression in multicellular organisms” (published 2003).

B52 (SRp55) full length, sequence (P26686 other isoform, or with tags, fused parts or gaps): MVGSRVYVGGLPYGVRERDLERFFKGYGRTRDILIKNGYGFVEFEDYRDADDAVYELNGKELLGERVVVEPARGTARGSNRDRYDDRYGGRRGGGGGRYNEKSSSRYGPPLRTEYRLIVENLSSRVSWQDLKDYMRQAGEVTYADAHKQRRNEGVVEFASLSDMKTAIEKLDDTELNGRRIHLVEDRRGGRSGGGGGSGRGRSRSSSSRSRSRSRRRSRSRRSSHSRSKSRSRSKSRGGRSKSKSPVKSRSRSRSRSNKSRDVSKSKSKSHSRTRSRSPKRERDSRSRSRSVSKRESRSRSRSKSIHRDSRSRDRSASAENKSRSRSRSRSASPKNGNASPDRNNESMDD

For this test, the target named is B52 (SRp55) full length (Drosophila melanogaster, UniProt P26686 P26686:1-350). Nature of the test: EMSA; almost a factor of three. The settings on record: tags: baculovirus/Sf9 expressed, SR protein purification; label: 32P-UTP; ssRNA. The method, then:
All binding assays were performed in 20 μl volume in 1× binding buffer described above. A typical binding assay using labeled RNA contains about 20 finole of ³²P-labeled RNA probe and differing amounts (1-10 pmole) of B52 protein. A typical binding assay using the truncated versions of B52 contains 1 μl of the ³⁵S-labeled translation reaction mixture with 2 pmoles of unlabeled RNA transcript (the final concentration of RNAs in this reaction was 100 nM and concentration of the labeled B52 proteins was much lower). The reactions were allowed to equilibrate for 15-20 minutes at ambient temperature before being subjected to filter binding, gel shift, or UV crosslinking.
To determine the sequence/structure requirements for binding by B52, deletion and substitution mutations, and antisense constructs of BBS were designed in light of the shared sequence motif and predicted secondary structures (FIG. 4). These short RNA transcripts were produced by in vitro transcription of synthetic templates, and their affinity to B52 was assayed by band shift.
On the technique in general: Mobility shift assays separate free from complexed probe on a gel.
GGACGAUCAACCAGGCGACAGU: the binding signal is ~3 fold lower affinity than BBS-II.
